Experimental data published in PubChem BioAssay AID1159580 (chemical genetic matrix, 2015).
Several values for one entry are separate records, joined by “and”; a condition that tells them apart may be missing. Identical values can stand only once. In all, about 5,500 compounds went through this assay and about 2,000 (36%) were called active. About 18% were inconclusive and are not listed. Cut-off read from the data, not from the text of the source: active = normalized growth mostly below about 0.91 (no sharp cut-off); inconclusive = no clear call, values can overlap the other calls; inactive = mostly above about 0.92. The list shows a part of the results.

Experiment: chemical genetic growth profiling, strain panel (AID 1159580);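 note: tested at 20 µM; growth read once vehicle control cultures reached saturation at 30 °C; 1 = growth at the plate median or of vehicle wells; lower values mean less growth of the strain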
Settings: growth OD

Measured: normalized growth

NC/C=C/C(=O)O
inactive: S. cerevisiae deletion strains, locus YJR043C, strain POL32, active compounds read low 1.04 | S. cerevisiae deletion strains, locus YJR075W, strain HOC1, active compounds read low 1.01 | S. cerevisiae deletion strains, locus YKL009W, strain mrt4, active compounds read low 1.03 | S. cerevisiae deletion strains, locus YKL068W, active compounds read low 1.01 | S. cerevisiae deletion strains, locus YKL085W, strain MDH1 (second series), active compounds read low 1.01 | S. cerevisiae deletion strains, locus YKL085W, strain MDH1, active compounds read low 1.01 | S. cerevisiae deletion strains, locus YKL160W, strain elf1, active compounds read low 0.981 | S. cerevisiae deletion strains, locus YKL190W, strain CNB1, active compounds read low 1.02 | S. cerevisiae deletion strains, locus YKR001C, strain vps1, active compounds read low 1.02 | S. cerevisiae deletion strains, locus YKR026C, strain gcn3, active compounds read low 0.987 | S. cerevisiae deletion strains, locus YKR091W, strain srl3, active compounds read low 1.01 | S. cerevisiae deletion strains, locus YLL001W, strain dnm1, active compounds read low 1 | S. cerevisiae deletion strains, locus YLL026W, active compounds read low 1 | S. cerevisiae deletion strains, locus YLL041C, strain sdh2, active compounds read low 1.01 | S. cerevisiae deletion strains, locus YLR027C, strain aat2, active compounds read low 1.01 | S. cerevisiae deletion strains, locus YLR039C, strain RIC1, active compounds read low 1.07 | S. cerevisiae deletion strains, locus YLR058C, strain SHM2, active compounds read low 1.02 | S. cerevisiae deletion strains, locus YLR102C, strain apc9, active compounds read low 1.01 | S. cerevisiae deletion strains, locus YLR221C, strain rsa3, active compounds read low 0.999 | S. cerevisiae deletion strains, locus YLR258W, strain gsy2, active compounds read low 1.02 | S. cerevisiae deletion strains, locus YLR262C, strain YPT6 (second series), active compounds read low 1.01 | S. cerevisiae deletion strains, locus YLR262C, strain YPT6, active compounds read low 1.03 | S. cerevisiae deletion strains, locus YLR268W, strain sec22, active compounds read low 0.98 | S. cerevisiae deletion strains, locus YLR320W, strain mms22, active compounds read low 1.01 | S. cerevisiae deletion strains, locus YLR330W, strain CHS5, active compounds read low 1.01 | S. cerevisiae deletion strains, locus YLR342W, strain FKS1 (second series), active compounds read low 1.11 | S. cerevisiae deletion strains, locus YLR342W, strain FKS1, active compounds read low 1.01 | S. cerevisiae deletion strains, locus YLR357W, strain rsc2, active compounds read low 1.1 | S. cerevisiae deletion strains, locus YLR370C, strain arc18, active compounds read low 1.01 | S. cerevisiae deletion strains, locus YLR371W, strain rom2, active compounds read low 1.02 | S. cerevisiae deletion strains, locus YLR384C, strain iki3, active compounds read low 1.02 | S. cerevisiae deletion strains, locus YLR418C, strain cdc73, active compounds read low 0.943 | S. cerevisiae deletion strains, locus YML016C, strain PPZ1, active compounds read low 1.01 | S. cerevisiae deletion strains, locus YML032C, strain rad52, active compounds read low 1.05 | S. cerevisiae deletion strains, locus YML120C, strain ndi1, active compounds read low 1.01 | S. cerevisiae deletion strains, locus YML124C, strain tub3, active compounds read low 1.01 | S. cerevisiae deletion strains, locus YMR058W, strain fet3, active compounds read low 1.01 | S. cerevisiae deletion strains, locus YMR078C, strain ctf18, active compounds read low 1.02 | S. cerevisiae deletion strains, locus YMR125W, strain sto1, active compounds read low 1.04 | S. cerevisiae deletion strains, locus YMR129W, active compounds read low 0.973 | S. cerevisiae deletion strains, locus YMR205C, strain PFK2, active compounds read low 1.02 | S. cerevisiae deletion strains, locus YMR223W, strain ubp8, active compounds read low 1.04 | S. cerevisiae deletion strains, locus YMR231W, strain pep5, active compounds read low 1.01 | S. cerevisiae deletion strains, locus YMR263W, strain SAP30, active compounds read low 1.01 | S. cerevisiae deletion strains, locus YMR307W, strain GAS1, active compounds read low 1.02 and 0.997 | S. cerevisiae deletion strains, locus YNL067W, strain RPL9B, active compounds read low 1.01 | S. cerevisiae deletion strains, locus YNL071W, strain lat1, active compounds read low 1.01 | S. cerevisiae deletion strains, locus YNL128W, strain TEP1, active compounds read low 0.988 | S. cerevisiae deletion strains, locus YNL153C, strain GIM3, active compounds read low 1.01 and 1.03 | S. cerevisiae deletion strains, locus YNL175C, strain NOP13, active compounds read low 1 | S. cerevisiae deletion strains, locus YNL197C, strain WHI3, active compounds read low 0.996 | S. cerevisiae deletion strains, locus YNL209W, strain ssb2, active compounds read low 1 | S. cerevisiae deletion strains, locus YNL224C, strain SQS1, active compounds read low 1 | S. cerevisiae deletion strains, locus YNL233W, strain BNI4, active compounds read low 1.02 | S. cerevisiae deletion strains, locus YNL248C, strain rpa49, active compounds read low 1.01 | S. cerevisiae deletion strains, locus YNL250W, strain rad50, active compounds read low 1 | S. cerevisiae deletion strains, locus YNL271C, strain bni1, active compounds read low 1.02 | S. cerevisiae deletion strains, locus YNL298W, strain CLA4, active compounds read low 1.01 | S. cerevisiae deletion strains, locus YNL307C, strain MCK1, active compounds read low 1.05 | S. cerevisiae deletion strains, locus YNL322C, strain KRE1 (second series), active compounds read low 1 | S. cerevisiae deletion strains, locus YNL322C, strain KRE1, active compounds read low 1.01 and 1.02 | S. cerevisiae deletion strains, locus YNR049C, strain mso1, active compounds read low 1.01 | S. cerevisiae deletion strains, locus YNR052C, strain pop2, active compounds read low 1.01 | S. cerevisiae deletion strains, locus YOL006C, strain TOP1, active compounds read low 1.04 | S. cerevisiae deletion strains, locus YOL012C, strain htz1 0.927 | S. cerevisiae deletion strains, locus YOL147C, strain pex11, active compounds read low 1.01 | S. cerevisiae deletion strains, locus YOR001W, strain rrp6, active compounds read low 0.99 | S. cerevisiae deletion strains, locus YOR061W, strain CKA2, active compounds read low 1.01 | S. cerevisiae deletion strains, locus YOR069W, strain VPS5, active compounds read low 1.02 | S. cerevisiae deletion strains, locus YOR070C, strain gyp1, active compounds read low 1 | S. cerevisiae deletion strains, locus YOR080W, strain dia2, active compounds read low 1 | S. cerevisiae deletion strains, locus YOR083W, strain WHI5 (second series), active compounds read low 1.02 | S. cerevisiae deletion strains, locus YOR083W, strain WHI5, active compounds read low 0.971 | S. cerevisiae deletion strains, locus YOR106W, strain vam3, active compounds read low 0.991 | S. cerevisiae deletion strains, locus YOR136W, strain idh2, active compounds read low 1.01 | S. cerevisiae deletion strains, locus YOR144C, strain elg1, active compounds read low 1 | S. cerevisiae deletion strains, locus YOR184W, strain ser1, active compounds read low 1.06 | S. cerevisiae deletion strains, locus YOR265W, strain rbl2, active compounds read low 1.01 | S. cerevisiae deletion strains, locus YOR270C, strain vph1, active compounds read low 1.01 | S. cerevisiae deletion strains, locus YOR290C, strain snf2, active compounds read low 0.993 | S. cerevisiae deletion strains, locus YOR316C, strain cot1, active compounds read low 1.02 | S. cerevisiae deletion strains, locus YPL051W, strain arl3, active compounds read low 0.989 | S. cerevisiae deletion strains, locus YPL055C, strain LGE1, active compounds read low 0.952 and 1.01 | S. cerevisiae deletion strains, locus YPL078C, strain atp4, active compounds read low 0.983 | S. cerevisiae deletion strains, locus YPL106C, strain sse1, active compounds read low 1.02 | S. cerevisiae deletion strains, locus YPL240C, strain hsp82, active compounds read low 0.991 | S. cerevisiae deletion strains, locus YPL241C, strain CIN2, active compounds read low 1.02 and 1 | S. cerevisiae deletion strains, locus YPR119W, strain clb2, active compounds read low 1 | S. cerevisiae deletion strains, locus YPR141C, strain kar3, active compounds read low 1.01 | S. cerevisiae deletion strains, locus YPR163C, strain tif3, active compounds read low 1.01 | S. cerevisiae deletion strains, locus YPR167C, strain met16, active compounds read low 1.01 | S. cerevisiae deletion strains, strain wtn01, active compounds read low 0.982 | S. cerevisiae strains, strain wild type, active compounds read low 1.03
